Measurements from the supplement of paper PMC3334620.
Over roughly 33,000 sequences, “E-score (-0.5 to 0.5)” has its median near -0.036; the highest 2% begin near 0.37. What follows is part of a selection rich in the highest values, with near analogues and random picks from the rest.

Target: T1, Yer064c (UniProt P40041)
T1 sequence: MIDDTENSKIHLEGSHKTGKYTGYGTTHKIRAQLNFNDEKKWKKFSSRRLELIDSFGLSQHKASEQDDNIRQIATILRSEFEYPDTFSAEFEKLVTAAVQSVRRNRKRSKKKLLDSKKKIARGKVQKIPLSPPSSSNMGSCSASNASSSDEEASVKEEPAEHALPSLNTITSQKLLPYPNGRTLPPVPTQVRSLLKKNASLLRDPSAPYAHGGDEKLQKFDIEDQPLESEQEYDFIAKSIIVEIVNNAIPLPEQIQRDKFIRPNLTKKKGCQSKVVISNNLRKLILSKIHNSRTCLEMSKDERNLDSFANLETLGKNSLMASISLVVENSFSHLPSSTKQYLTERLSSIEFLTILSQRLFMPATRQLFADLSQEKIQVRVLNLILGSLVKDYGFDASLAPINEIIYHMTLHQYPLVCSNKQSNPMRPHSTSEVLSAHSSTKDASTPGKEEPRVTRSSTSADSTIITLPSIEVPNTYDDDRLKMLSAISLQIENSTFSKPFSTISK
Assay: PBM E-score (8-mer binding enrichment) (E-score (-0.5 to 0.5)); higher = stronger / more preferred TF binding
Details: protein concentration: 200 nM; construct: GST-full length
Procedure: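 Universal 'all 10-mer' protein binding microarrays (Agilent AMADID 015681) probed with GST-tagged S. cerevisiae TFs (full-length or DBD) made by in vitro transcription/translation (PURExpress), about 100-200 nM. Bound TF was detected with fluorescent anti-GST. Each ungapped 8-mer (which stands for itself and its reverse complement) is scored by the PBM enrichment score (E-score), a modified Wilcoxon-Mann-Whitney statistic from -0.5 to +0.5, computed with the Universal PBM Analysis Suite. Scale: above 0.35 generally sequence-specific binding.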

Sequence | PBM E-score
TGGCGCAA | -0.15
AATGACCA | 0.0838
TCGACTCA | 0.435
CACTATTA | 0.0522
ACGCCTAG | -0.133
GCAATGCC | -0.31
AACTACCC | -0.158
ACGGCCAG | -0.206
ATACTCAC | 0.312
AACTCGCA | 0.0388
TGGTCAAA | -0.0461
AGTGACGG | -0.0747
ATACTCAA | 0.239
AATCATCT | 0.453
CCACTAAG | 0.0593
CCGGTGTA | -0.162
AATCAGGT | 0.378
CCACTCAC | -0.0373
AAATTTCC | -0.0423
AGCGCATC | -0.0879
CTGACTGC | 0.348
GATTAACC | 0.294
GTTAGTGA | 0.171
GATCACAC | 0.178
GACTACCA | 0.413
GAAAGTCA | 0.428

Sequence | PBM E-score
AGAGACTA | 0.347
CGATGTAC | -0.0701
GTTGATTA | 0.381
AATTTTGT | 0.161
GCGCAGGA | -0.0398
GCGCGACA | -0.0346
ACGAGTCA | 0.48
GCCGTCGA | -0.0942
TACATTGA | 0.0284
AGACTCCC | 0.32
ATATATCA | -0.0122
GAAGCGGA | -0.189
CCTACCCA | -0.0884
AGTCTTAT | 0.383
GAAAGAAA | -0.0206
AGTAAGTC | 0.354
TAGGGCCA | -0.307
CGCGTAAC | -0.139
CACTCCCC | -0.147
TAGTCATA | 0.489
CGAGTCTA | 0.132
AATCATGG | 0.42
CACTAGTA | -0.0969
GCCATGAC | 0.307
CGTCACAA | -0.0973
TAATCCGA | 0.205

Sequence | PBM E-score
CGTGATTA | 0.393
GATGATGA | 0.256
AAGACTGA | 0.347
ATGATTTC | 0.403
ATGGAGTA | 0.182
CCGGGCCC | -0.315
CCTCACTC | -0.077
CTACTTTC | 0.0258
AAACACTG | 0.0608
GACTTTAC | 0.234
AATAGTCG | 0.346
CAATCATC | 0.422
ATGTAGCA | -0.146
CAGACTCA | 0.396
ACTAATCT | 0.273
GCAATACC | -0.127
ACGATACT | -0.155
CACTACAC | -0.0592
CTGAGTTC | 0.104
CGCGTCTA | -0.228
AGAGAGGG | -0.162
GCGAACGC | -0.058
TAATGCTA | 0.15
ACCCTAGA | -0.0589
GAAGAGCC | -0.222
ACCTTGAA | 0.0165

Sequence | PBM E-score
AGGGAGTG | -0.175
ACCGGAAG | -0.0509
ACGCACAG | -0.247
ATAAAACC | 0.0678
CTTGAGTA | 0.233
AATTGACG | -0.178
ATTCACAG | 0.078
AAATCATT | 0.359
AATCATGA | 0.43
AGTCCTAT | 0.306
ATCTGGCA | -0.118
GAGAGGGC | -0.203
AGACTACA | 0.344
CAGTCAGG | 0.333
CTAGTCCA | 0.109
GACTAAGA | 0.444
CCAGATCA | 0.058
GCGACTTA | 0.266
GAGGACAA | -0.195
AGTGAGTA | 0.355
CGCTATTC | -0.0435
AAGTCGGT | 0.0145
GGAATCCC | -0.166
CAACCTGC | -0.127
ATGAGTAA | 0.386
GCGACTAA | 0.442

Sequence | PBM E-score
GTGCGGCA | -0.143
AATTCACC | -0.0422
CGCAGTCA | 0.422
GCACTGAC | 0.131
ACAGGGAG | -0.0887
CACTAACC | -0.153
CGTAATTA | -0.00543
GACGGTAA | -0.284
ACTAAGTC | 0.376
AGAGGTGC | -0.25
CTTTGAGA | 0.179
ATTAGTCA | 0.484
ATTAGTAC | 0.205
CTTTAGTA | 0.14
TGAAGTCA | 0.445
CACGACTG | 0.238
ACTACTCA | 0.344
TCAGTCAA | 0.348
ATGGAGTC | 0.398
AGTCACCC | 0.479
CACTCATG | 0.222
GTAGTCGA | 0.263
CGACACTA | -0.0389
CATTAGGA | 0.0671
AAGAATCA | 0.392
AGATAGGA | -0.126

Sequence | PBM E-score
GTAACTTA | 0.166
GCTCCAAC | -0.164
ATGATTCG | 0.437
CCGCTAGC | -0.334
AGGTCGTA | 0.0488
CCGCCTAC | -0.132
ACGGTATG | -0.0999
CCGTAGTC | 0.394
CTGACTAC | 0.469
TGAATCAA | 0.419
GGGGAGAC | -0.0271
CAGTAAAA | -0.0284
ACAGTCGT | 0.198
AGTGACAC | -0.0262
ATGAGCCC | -0.00355
GAACCGTC | -0.209
AACTCTGC | 0.0728
CAAACCGC | -0.0599
ATGAGTTG | 0.194
CGTGGACA | -0.323
CAATCATG | 0.369
AGTCGTGC | 0.371
AACTCTCG | -0.105
ATGAAATA | -0.0533
CAACTCAC | 0.224
AATTACCT | 0.0151

Sequence | PBM E-score
GAACCAGA | 0.0172
GAAGTCAC | 0.433
AATGGGGA | -0.288
CTTAGTTA | 0.221
GCAGATGC | -0.257
CATGAATC | 0.423
GCGGAGTA | -0.0756
CATTCACC | -0.166
ACCAGTCA | 0.369
CAGGACTC | 0.344
ACTCATAC | 0.393
CATCATGA | 0.294
TGGGCTAA | -0.0729
AACTCAGA | 0.164
GGTAGTGA | 0.0671
ACGGCCTC | -0.163
GTGCACCA | -0.178
ATTGACCA | -0.0765
CCTCACCC | -0.213
ACTATTCA | 0.106
CCGAGTCA | 0.467
